# Data from the supplement of paper PMC3334620.
# Whole data set: some 33,000 sequences, median “E-score (-0.5 to 0.5)” near -0.012, cut for the highest 2% near 0.29. The full list was thinned out, with the highest values kept by preference.
# Target: T1, Ybr033w (UniProt P38073)
# T1 sequence: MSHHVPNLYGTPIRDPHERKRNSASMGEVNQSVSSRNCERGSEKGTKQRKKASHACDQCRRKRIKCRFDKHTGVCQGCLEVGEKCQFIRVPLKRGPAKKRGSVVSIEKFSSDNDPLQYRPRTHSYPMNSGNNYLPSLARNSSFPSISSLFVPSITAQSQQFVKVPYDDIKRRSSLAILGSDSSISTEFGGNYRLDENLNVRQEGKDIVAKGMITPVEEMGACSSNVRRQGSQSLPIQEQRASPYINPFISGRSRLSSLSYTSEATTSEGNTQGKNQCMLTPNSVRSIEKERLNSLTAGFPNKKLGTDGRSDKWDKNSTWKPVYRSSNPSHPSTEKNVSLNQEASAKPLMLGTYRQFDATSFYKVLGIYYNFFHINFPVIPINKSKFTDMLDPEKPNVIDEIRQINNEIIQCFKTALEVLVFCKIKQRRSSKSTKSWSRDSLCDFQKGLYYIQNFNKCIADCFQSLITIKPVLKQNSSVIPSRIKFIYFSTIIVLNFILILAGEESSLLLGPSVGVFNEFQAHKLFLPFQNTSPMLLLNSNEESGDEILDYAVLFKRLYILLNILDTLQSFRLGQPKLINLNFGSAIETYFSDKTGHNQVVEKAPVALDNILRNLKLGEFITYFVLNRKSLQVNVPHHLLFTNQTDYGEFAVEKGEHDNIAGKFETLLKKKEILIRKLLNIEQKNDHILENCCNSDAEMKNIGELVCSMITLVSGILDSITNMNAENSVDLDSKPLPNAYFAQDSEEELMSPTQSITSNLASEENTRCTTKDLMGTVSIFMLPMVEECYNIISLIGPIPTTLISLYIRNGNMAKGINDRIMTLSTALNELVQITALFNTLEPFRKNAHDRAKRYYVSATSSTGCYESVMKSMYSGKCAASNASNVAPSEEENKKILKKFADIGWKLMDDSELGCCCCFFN
# Assay: PBM E-score (8-mer binding enrichment) (E-score (-0.5 to 0.5)); higher = stronger / more preferred TF binding
# Details: protein concentration: 200 nM; construct: GST-full length
# Protocol: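 Universal 'all 10-mer' protein binding microarrays (Agilent AMADID 015681) probed with GST-tagged S. cerevisiae TFs (full-length or DBD) made by in vitro transcription/translation (PURExpress), about 100-200 nM. Bound TF was detected with fluorescent anti-GST. Each ungapped 8-mer (which stands for itself and its reverse complement) is scored by the PBM enrichment score (E-score), a modified Wilcoxon-Mann-Whitney statistic from -0.5 to +0.5, computed with the Universal PBM Analysis Suite. Scale: above 0.35 generally sequence-specific binding.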
row,Sequence,PBM E-score
1,AGTATTTC,0.34
2,GATATACA,0.144
3,CATTCGCG,0.0443
4,CATTACTC,0.11
5,CTATGATA,0.113
6,GGTAATTA,0.175
7,ACCTATGC,-0.0454
8,ATATTTCG,0.269
9,ACCAGTAT,-0.104
10,GAACAATC,0.323
11,AACTAATG,0.29
12,CCGGAAAA,0.44
13,TAAAGGAA,0.162
14,AAACGCAG,-0.0761
15,CCTAATAA,-0.0059
16,AGAACAAC,0.0473
17,AAATAATG,0.227
18,AGATCTTC,0.137
19,ATAGGTGG,-0.108
20,ATTACAGA,0.141
21,AATTTTTC,0.31
22,GCGGGACA,-0.243
23,ACGAATAC,0.0881
24,ACGTCAGG,-0.168
25,AGTTAATA,0.336

row,Sequence,PBM E-score
1,AACAAACA,0.193
2,AAATAATT,0.388
3,AAATATCA,0.252
4,ATGATTTA,0.253
5,AGTGGTCA,-0.103
6,AAAAACCT,0.307
7,ATTCCACA,0.335
8,CACTACTA,0.094
9,TATTAATA,0.101
10,ATATTTAC,0.215
11,CAATATAC,0.0977
12,ATTCTGAA,0.187
13,AACATTAA,0.224
14,CGCTACTA,0.218
15,AACAGTAA,0.173
16,TAGTTGAA,0.307
17,CGAAGCTC,-0.147
18,AACCACAT,0.00349
19,GTTCGAGA,-0.0752
20,AACGACTC,-0.219
21,ACGGAAAT,0.313
22,CATATTGA,0.0393
23,CCCATCAA,0.101
24,ACTAGTCT,-0.0233
25,CCATTAGA,-0.14

row,Sequence,PBM E-score
1,GATAAACC,0.236
2,ACATACAT,0.226
3,CTCCAGAA,-0.0883
4,CCAGAAAG,0.171
5,CGCAAGCC,0.0476
6,CACTAATA,0.0444
7,ATCTTCAG,0.185
8,ACAAAAGT,0.0857
9,AATAGGAA,0.29
10,AAAATAGA,0.332
11,CGTCCACG,-0.133
12,ACCGACCT,-0.172
13,AAAATATT,0.364
14,TAGGAATA,0.194
15,ATAAATCG,0.218
16,AAATTATT,0.417
17,CGGCTCAA,0.103
18,ATAATTGG,0.157
19,CCCGGTTC,-0.0468
20,GGTGAGAC,0.0001
21,CATTTATC,0.278
22,ATAACTGC,0.193
23,AGCACAAG,-0.0143
24,AAACCAAT,0.272
25,CCCTTACC,-0.131

row,Sequence,PBM E-score
1,ATTGAGTC,-0.0117
2,TCGAACAA,0.138
3,ATTCCGAG,0.242
4,AGTAATAG,0.218
5,GCTTGAAA,0.0485
6,ATACGCCG,-0.149
7,GTATGATA,0.234
8,ATTTCCGC,0.15
9,CTGGATAC,-0.107
10,CTAAACAA,0.112
11,CACCTCAC,0.0264
12,CGAATTAC,0.135
13,TAATATTA,0.342
14,ATTAAGCC,0.0562
15,ATACAATC,0.0522
16,AGATAATA,0.219
17,ATTTTACC,0.362
18,TTTTAAAA,0.073
19,AGGTGCAG,-0.186
20,AACTACCG,0.0353
21,ATGTATTG,0.266
22,CAGCTACA,0.0259
23,AGAAATAA,0.36
24,ACTACTGG,0.017
25,ACAGCTAG,-0.105

row,Sequence,PBM E-score
1,GGCGTGAC,-0.141
2,CCGGAAGG,0.0448
3,CAACATCC,-0.07
4,GATATCGC,0.119
5,AAGTGAAA,0.29
6,ATATAGGG,-0.00433
7,CATTTTAC,0.298
8,GATATTAC,0.31
9,TATAAAAA,0.253
10,AGAACAAG,0.212
11,ATTGATCA,0.051
12,TGAATAAA,0.195
13,AGATACCT,-0.0724
14,AGCTAATA,0.078
15,GTTTTCCA,0.215
16,AGTAGCAC,-0.0755
17,AACGGCTC,-0.0166
18,CAATATTC,0.219
19,GCTTATGA,-0.0277
20,ATTACTTA,0.35
21,CCCAGTAC,-0.0948
22,CATCCTGC,-0.163
23,ATGATCCC,0.244
24,CCAATTAA,0.215
25,CTCCATGA,0.0454

row,Sequence,PBM E-score
1,CGATACAA,0.165
2,GAAATAAA,0.247
3,CATACAAA,0.246
4,AATAGTAT,0.293
5,ATTCTCCC,0.14
6,ATTGTGGA,0.153
7,AACCTTGT,-0.194
8,AGGACAAA,0.17
9,TGGCCTAA,-0.088
10,CTATATAA,0.152
11,AACTTGAA,0.251
12,GAGTAATC,0.132
13,AGTAGATA,0.311
14,CAAAATTG,0.0527
15,ATAGCTGG,-0.0109
16,AATCTTCG,0.0477
17,ACACCGAT,-0.185
18,ACCTCGGA,0.0486
19,AAAGTTAG,0.297
20,GTGGATAA,0.169
21,TAGACAAA,0.0827
22,CAATTGCC,0.0461
23,AGCCACCA,0.0237
24,ATAGGTTC,0.143
25,GGGATTAA,0.411

row,Sequence,PBM E-score
1,TATTTGGA,0.082
2,AAATTTCC,0.258
3,ACGGATCA,0.236
4,GAACAAAC,0.345
5,CCATACGA,0.0671
6,ATAATCTA,0.294
7,TAATAGAA,0.198
8,CGTTCTTC,0.0897
9,ATCTACCC,0.0482
10,CATGAGGA,0.0386
11,ATTAAACA,0.312
12,TATTACGA,0.297
13,ACGTACGA,-0.182
14,AGTATTAA,0.295
15,TGATACCA,0.092
16,AAAATAAA,0.319
17,AAATATTG,0.274
18,AATACATG,0.222
19,AGTTAGAA,0.0705
20,CATACTGA,0.212
21,ATATATTA,0.306
22,AGGATGAA,0.187
